For 14 compounds, residual activity results are on record in ChEMBL document CHEMBL2218924, “A broad activity screen in support of a chemogenomic map for kinase signalling research and drug discovery” (Biochem J, 2013).

In experiment [1] the target is Serine/threonine-protein kinase WNK2 (Homo sapiens) (UniProt Q9Y3S1). The conditions noted are these: at 10 µM.
Experiment [2] addresses Serine/threonine-protein kinase WNK3 (Homo sapiens) (UniProt Q9BYP7). The conditions noted are these: at 1 µM.
Experiment [3] has the same target. The conditions noted are these: at 10 µM.
For experiment [4], the target named is Tyrosine-protein kinase Yes (Homo sapiens) (UniProt P07947). The conditions noted are these: at 1 µM.
Tyrosine-protein kinase Yes (Homo sapiens), sequence (P07947 2-543 limits assumed): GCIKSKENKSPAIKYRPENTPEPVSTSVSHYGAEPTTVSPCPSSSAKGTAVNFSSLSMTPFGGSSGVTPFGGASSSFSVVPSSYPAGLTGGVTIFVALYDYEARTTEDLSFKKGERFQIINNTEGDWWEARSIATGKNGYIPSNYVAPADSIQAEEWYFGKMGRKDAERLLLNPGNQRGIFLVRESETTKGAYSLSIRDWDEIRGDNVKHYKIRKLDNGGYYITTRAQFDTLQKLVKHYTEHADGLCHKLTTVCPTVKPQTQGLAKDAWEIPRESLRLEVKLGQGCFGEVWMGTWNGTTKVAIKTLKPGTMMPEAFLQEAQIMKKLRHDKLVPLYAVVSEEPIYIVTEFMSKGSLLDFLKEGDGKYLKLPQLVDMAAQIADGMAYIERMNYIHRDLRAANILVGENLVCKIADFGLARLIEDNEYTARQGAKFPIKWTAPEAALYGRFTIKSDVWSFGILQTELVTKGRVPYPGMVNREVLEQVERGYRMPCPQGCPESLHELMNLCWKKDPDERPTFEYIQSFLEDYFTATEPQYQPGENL
For experiment [5] the target is unchanged. The conditions noted are these: at 10 µM.
For experiment [6], the target named is Death-associated protein kinase 3 (Homo sapiens) (UniProt O43293). The conditions noted are these: at 10 µM.
Death-associated protein kinase 3 (Homo sapiens), sequence (O43293 whole entry, looked up): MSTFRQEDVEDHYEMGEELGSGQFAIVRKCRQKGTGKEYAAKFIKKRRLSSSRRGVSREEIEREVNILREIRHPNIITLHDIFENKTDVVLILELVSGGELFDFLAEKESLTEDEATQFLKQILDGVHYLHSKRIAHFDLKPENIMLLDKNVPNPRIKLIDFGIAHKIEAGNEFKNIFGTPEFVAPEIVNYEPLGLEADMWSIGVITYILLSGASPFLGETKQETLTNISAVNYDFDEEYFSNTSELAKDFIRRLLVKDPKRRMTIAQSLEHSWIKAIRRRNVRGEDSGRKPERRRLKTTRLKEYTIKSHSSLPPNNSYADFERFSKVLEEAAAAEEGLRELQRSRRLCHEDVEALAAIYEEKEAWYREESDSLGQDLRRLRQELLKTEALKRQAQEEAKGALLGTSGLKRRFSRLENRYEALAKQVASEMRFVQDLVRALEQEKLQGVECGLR
The target in experiment [7] is Serine/threonine-protein kinase mTOR (Homo sapiens) (UniProt P42345). Conditions: at 1 µM; call rule not given here.
Experiment [8] shares this target. Conditions: at 10 µM.
Experiment [9] deals with RAF proto-oncogene serine/threonine-protein kinase (Homo sapiens) (UniProt P04049). Conditions: at 1 µM.
The target is the same in experiment [10]. Conditions: at 10 µM.
The target of experiment [11] is Mast/stem cell growth factor receptor Kit (Homo sapiens) (UniProt P10721). The conditions noted are these: at 1 µM.
The target is the same in experiment [12]. Conditions: at 10 µM.
The target in experiment [13] is Proto-oncogene tyrosine-protein kinase Src (Homo sapiens) (UniProt P12931). Conditions: at 1 µM.
For experiment [14] the target is unchanged. Conditions: at 10 µM.
Experiment [15] deals with Serine/threonine-protein kinase mTOR (Homo sapiens) (UniProt P42345). Conditions: at 1 µM. The source holds these as a separate data set.
Experiment [16] has the same target. The conditions noted are these: at 10 µM. This is another data set of the same source.
Experiment [17] deals with T1, Tyrosine-protein kinase ZAP-70 (Homo sapiens) (UniProt P43403).
T1 sequence (whole entry): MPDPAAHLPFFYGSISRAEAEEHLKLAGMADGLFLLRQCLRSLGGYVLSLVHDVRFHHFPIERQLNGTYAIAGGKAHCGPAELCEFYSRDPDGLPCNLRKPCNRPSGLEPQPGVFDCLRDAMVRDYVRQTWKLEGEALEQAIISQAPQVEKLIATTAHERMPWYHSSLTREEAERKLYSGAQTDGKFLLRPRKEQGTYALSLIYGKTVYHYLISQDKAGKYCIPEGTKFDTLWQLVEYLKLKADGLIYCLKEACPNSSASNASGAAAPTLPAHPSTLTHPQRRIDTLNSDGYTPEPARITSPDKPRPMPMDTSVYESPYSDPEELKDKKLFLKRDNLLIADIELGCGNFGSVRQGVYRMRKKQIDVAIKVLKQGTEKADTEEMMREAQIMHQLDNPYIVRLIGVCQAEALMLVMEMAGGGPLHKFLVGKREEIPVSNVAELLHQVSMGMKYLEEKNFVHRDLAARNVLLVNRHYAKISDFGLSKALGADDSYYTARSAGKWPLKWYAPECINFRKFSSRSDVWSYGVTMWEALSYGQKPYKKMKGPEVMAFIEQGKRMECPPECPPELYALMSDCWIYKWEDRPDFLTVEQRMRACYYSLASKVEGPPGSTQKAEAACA
The conditions noted are these: at 1 µM.

The target of experiment [18] is Death-associated protein kinase 3 (Homo sapiens) (UniProt O43293). The conditions noted are these: at 1 µM.

Serine/threonine-protein kinase WNK2 (Homo sapiens), sequence (Q9Y3S1 whole entry): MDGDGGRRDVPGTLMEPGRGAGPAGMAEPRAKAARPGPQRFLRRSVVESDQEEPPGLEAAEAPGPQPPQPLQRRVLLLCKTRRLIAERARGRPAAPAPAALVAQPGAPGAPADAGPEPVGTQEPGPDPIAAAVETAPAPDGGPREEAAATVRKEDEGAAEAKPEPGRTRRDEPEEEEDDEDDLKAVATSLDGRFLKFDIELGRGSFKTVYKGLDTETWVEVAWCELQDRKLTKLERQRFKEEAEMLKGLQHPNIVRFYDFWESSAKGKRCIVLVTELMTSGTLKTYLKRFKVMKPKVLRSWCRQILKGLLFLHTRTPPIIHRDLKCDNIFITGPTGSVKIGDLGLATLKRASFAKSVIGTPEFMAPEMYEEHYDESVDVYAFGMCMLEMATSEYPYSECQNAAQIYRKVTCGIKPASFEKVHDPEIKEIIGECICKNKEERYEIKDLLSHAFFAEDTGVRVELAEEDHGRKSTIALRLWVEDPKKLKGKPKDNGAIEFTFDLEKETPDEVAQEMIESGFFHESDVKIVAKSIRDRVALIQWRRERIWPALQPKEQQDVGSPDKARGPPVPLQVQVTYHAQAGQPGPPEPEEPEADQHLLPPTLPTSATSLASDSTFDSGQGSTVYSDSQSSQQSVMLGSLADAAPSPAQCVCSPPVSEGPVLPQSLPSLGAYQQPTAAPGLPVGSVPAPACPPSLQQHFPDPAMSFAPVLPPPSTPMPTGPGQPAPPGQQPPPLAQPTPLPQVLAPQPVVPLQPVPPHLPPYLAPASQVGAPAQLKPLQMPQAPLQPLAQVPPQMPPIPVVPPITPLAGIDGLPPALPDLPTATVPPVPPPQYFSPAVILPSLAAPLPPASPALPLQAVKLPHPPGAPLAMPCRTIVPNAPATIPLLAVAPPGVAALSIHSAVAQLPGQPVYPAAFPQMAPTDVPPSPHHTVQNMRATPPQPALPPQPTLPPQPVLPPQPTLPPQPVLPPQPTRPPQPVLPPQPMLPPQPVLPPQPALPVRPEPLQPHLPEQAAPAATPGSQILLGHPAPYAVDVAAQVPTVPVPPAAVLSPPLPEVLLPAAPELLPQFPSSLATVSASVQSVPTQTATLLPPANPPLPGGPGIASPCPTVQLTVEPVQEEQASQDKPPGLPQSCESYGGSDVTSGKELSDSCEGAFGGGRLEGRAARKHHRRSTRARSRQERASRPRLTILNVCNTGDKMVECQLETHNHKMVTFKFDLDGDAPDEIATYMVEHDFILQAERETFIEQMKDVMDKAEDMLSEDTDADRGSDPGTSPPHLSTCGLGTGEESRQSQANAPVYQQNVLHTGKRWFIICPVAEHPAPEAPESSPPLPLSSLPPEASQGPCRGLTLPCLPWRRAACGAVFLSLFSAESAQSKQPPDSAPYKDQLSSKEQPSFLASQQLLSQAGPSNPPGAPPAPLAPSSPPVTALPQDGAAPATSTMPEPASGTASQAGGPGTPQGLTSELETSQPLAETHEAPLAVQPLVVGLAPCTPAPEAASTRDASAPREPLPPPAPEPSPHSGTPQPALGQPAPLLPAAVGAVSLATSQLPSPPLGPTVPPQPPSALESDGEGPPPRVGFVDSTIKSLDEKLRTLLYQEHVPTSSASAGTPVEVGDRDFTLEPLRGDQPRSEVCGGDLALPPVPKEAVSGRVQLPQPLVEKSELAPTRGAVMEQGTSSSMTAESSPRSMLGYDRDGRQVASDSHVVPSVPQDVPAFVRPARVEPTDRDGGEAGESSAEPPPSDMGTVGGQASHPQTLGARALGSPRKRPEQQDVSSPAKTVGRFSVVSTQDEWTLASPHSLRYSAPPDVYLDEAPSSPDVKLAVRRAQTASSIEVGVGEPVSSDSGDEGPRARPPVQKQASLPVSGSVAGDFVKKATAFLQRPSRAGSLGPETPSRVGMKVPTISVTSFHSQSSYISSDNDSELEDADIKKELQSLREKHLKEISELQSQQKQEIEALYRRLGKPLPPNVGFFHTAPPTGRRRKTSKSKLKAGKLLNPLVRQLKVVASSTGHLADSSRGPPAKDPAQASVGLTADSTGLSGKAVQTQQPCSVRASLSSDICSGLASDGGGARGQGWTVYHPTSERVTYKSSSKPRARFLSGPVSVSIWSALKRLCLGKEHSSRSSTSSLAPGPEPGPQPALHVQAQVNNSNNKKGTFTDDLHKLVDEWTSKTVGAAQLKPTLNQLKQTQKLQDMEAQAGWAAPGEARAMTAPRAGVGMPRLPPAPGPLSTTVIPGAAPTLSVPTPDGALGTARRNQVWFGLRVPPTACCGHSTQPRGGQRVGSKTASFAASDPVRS
Serine/threonine-protein kinase WNK3 (Homo sapiens), sequence (Q9BYP7 whole entry): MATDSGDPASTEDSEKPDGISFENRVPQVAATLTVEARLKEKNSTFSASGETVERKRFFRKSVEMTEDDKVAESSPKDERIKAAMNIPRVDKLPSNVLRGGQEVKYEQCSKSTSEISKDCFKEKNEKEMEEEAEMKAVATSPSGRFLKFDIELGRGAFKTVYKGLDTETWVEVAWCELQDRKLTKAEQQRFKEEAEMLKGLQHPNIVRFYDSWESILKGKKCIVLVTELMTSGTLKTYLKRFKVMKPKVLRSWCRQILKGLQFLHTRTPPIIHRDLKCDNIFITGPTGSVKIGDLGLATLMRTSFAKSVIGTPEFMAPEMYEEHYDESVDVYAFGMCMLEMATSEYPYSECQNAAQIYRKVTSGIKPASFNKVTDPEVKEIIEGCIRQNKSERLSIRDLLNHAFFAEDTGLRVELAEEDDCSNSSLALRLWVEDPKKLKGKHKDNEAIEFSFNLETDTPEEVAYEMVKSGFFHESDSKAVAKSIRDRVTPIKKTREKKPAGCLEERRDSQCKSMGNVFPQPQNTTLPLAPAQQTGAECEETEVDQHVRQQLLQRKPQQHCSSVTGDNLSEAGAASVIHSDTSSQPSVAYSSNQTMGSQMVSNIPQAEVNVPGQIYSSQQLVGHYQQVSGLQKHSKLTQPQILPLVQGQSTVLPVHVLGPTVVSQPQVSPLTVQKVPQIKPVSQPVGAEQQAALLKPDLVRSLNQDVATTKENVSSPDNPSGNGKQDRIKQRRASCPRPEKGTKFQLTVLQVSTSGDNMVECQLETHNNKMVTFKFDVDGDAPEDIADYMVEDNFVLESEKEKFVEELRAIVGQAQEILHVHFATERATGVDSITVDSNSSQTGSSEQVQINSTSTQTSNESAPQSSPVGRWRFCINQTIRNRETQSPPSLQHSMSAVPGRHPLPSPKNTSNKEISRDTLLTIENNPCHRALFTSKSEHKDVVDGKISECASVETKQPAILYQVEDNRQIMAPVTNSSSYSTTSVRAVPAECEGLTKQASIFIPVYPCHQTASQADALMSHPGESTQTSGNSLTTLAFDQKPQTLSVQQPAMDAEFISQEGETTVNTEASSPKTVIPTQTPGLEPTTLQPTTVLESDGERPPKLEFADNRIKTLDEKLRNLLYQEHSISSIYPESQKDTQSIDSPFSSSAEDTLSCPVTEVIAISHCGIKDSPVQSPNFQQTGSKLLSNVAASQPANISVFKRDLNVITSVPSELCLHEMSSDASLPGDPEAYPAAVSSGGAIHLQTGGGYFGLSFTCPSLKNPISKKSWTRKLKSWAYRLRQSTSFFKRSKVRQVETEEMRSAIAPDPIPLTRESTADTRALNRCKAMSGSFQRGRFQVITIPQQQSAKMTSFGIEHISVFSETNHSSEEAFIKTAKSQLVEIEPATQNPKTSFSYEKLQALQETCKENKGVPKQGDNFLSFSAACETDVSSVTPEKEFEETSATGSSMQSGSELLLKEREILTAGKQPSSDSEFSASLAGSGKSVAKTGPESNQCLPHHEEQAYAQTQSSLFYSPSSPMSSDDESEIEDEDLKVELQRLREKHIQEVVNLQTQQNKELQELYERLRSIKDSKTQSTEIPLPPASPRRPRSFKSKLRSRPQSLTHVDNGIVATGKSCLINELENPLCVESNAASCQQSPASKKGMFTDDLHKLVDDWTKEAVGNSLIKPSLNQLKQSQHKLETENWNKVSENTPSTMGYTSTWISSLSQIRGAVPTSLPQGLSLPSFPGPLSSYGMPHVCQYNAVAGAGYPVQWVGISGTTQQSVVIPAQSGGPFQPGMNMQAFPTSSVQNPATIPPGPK

Usually residual activity stands for the signal under treatment as a percentage of the control signal. On to `N#C/C(=C1/Nc2ccccc2S1)c1ccnc(NCCc2cccnc2)n1`, for which the residual activity in [1] is 28%; in experiment [2], 73% (inactive); in [3] it was 39%; in experiment [4] it was 113%; in experiment [5] it was 48%; in experiment [6], 76%. Further, the figures for the residual activity in experiment [7] and in experiment [8] were 89% and 62%, respectively.
With `Oc1cccc(-c2nc(N3CCOCC3)c3oc4ncccc4c3n2)c1`, the residual activity in [1] is 93%; in [2], 119% (inactive); in experiment [5] it was 93%; in [9], 81%; in experiment [10] it was 91%; in experiment [11], 118%. Moreover, the residual activity in [12] was 100%; in experiment [13], 91%; in experiment [14], 94%; in experiment [7], 49%; in experiment [8], 35%; in experiment [15], -12%. Also, in [16], the residual activity was determined as 7%.
On to `O=C1Cc2c([nH]c3ccc(Br)cc23)-c2ccccc2N1`, for which the residual activity in [1] was 67%; in experiment [2], 88% (inactive); in experiment [3], 70%; in [4], 42%; in experiment [5] it was 9%; in [9] it was 75%. In addition, in [10], the residual activity was determined as 69%.
In the case of `Cn1sc(=O)n(Cc2ccccc2)c1=O`, the residual activity in experiment [1] is 88%; in experiment [2], 99% (inactive); in [3], 79%; in experiment [17], 98%; in experiment [18], 87%; in experiment [6], 97%. Moreover, the residual activity in experiment [9] is 71%; in experiment [10], 73%; in experiment [11], 100%; in experiment [12], 85%; in [14] it was 92%.
As to `CC(C)[C@H](CO)Nc1nc(Nc2cc(N)cc(Cl)c2)c2ncn(C(C)C)c2n1`, the residual activity was 40% in [1]; 88% (inactive) in experiment [2]; 37% in experiment [3]; 5% in experiment [4]; 0% in experiment [5]; 98% in experiment [17]. The residual activity is 95% in [18]; 84% in [6]; 59% in experiment [9]; 17% in [10]; 99% in experiment [11]; 89% in experiment [12]. Also, the residual activity in experiment [13] came to 28%; in experiment [14], 2%; in experiment [7] it was 98%; in experiment [8] it was 83%; in [16], 72%.
Consider `O=C1C(Cl)=C(N2C(=O)CCC2=O)C(=O)c2ccccc21`, for which the residual activity in [1] is 92%; in experiment [2], 94% (inactive); in experiment [3], 95%; in experiment [5], 101%; in experiment [9], 82%; in experiment [10], 61%. Also, the residual activity in [11] is 101%; in [12] it was 98%; in [13] it was 124%; in experiment [14], 89%; in [16] it was 78%.
As to `O=C(c1ccccc1)c1ccc(N2CCOCC2)cc1O`, the residual activity is 94% in experiment [1]; 112% (inactive) in experiment [2]; 97% in experiment [3]; 115% in experiment [4]; 95% in experiment [5]; 84% in experiment [18]. For the same compound, the residual activity amounted to 93% in experiment [9]; 94% in experiment [10]; 111% in experiment [11]; 96% in [12]; 87% in experiment [13]; 93% in experiment [14]. Further, the residual activity in [7] came to 88%; in [8] it was 94%; in experiment [15] it was 96%; in experiment [16] it was 54%.
For the compound `NC(=O)c1ccc(-c2nc(-c3ccc4c(c3)OCCO4)c(-c3ccccn3)[nH]2)cc1`, the residual activity in experiment [1] was 96%; in [2], 123% (inactive); in [3], 98%; in [17], 88%; in experiment [9] it was 85%; in experiment [10] it was 55%. Further, the residual activity in [13] is 96%; in experiment [14] it was 94%; in [7], 100%; in experiment [8], 84%; in experiment [16], 85%.
For the compound `COc1cc2c(cc1OC)-c1n[nH]c(Nc3cccc(F)c3)c1C2`, the residual activity in experiment [1] was determined as 46%; in experiment [3], 59%; in [4], 17%; in experiment [5], 1%; in experiment [18], 73%; in experiment [6], 98%. The residual activity came to 64% in [9]; 54% in [10]; 0% in experiment [11]; 0% in experiment [12]; 44% in experiment [13]; 7% in [14]. The residual activity in [7] is 110%; in experiment [8], 108%; in [16], 107%.
Consider `COc1cc2nccc(Oc3ccc(NC(=S)NC(=O)c4ccccc4C)cc3)c2cc1OC`, for which the residual activity in [1] is 43%; in experiment [2] it was 82% (inactive); in experiment [3] it was 49%; in [4], 15%; in [5], 3%; in experiment [17], 94%. In addition, the residual activity in experiment [9] came to 65%; in experiment [10], 73%; in experiment [11], 28%; in [12], 3%; in experiment [13], 32%; in experiment [14], 7%.
In the case of `O=C(c1cc2cc(O)ccc2[nH]1)c1cc2cc(O)ccc2[nH]1`, the residual activity in experiment [1] turned out to be 35%; in experiment [3] it was 44%; in [4], 6%; in experiment [5] it was 0%; in [17], 127%; in experiment [6], 49%. Further, the residual activity came to 76% in experiment [9]; 72% in [10]; 33% in experiment [11]; 5% in experiment [12]; 28% in experiment [13]; 3% in experiment [14].
For the compound `CN(C)S(=O)(=O)c1ccc2c(c1)/C(=C/c1cc3c([nH]1)CCCC3)C(=O)N2`, the residual activity in experiment [1] was 89%; in [2], 100% (inactive); in [3], 89%; in experiment [4], 12%; in [5], 6%; in experiment [17], 114%. Also, the residual activity in experiment [18] was 94%; in experiment [6], 100%; in [9], 91%; in [10], 91%; in [11], 29%; in experiment [12], 28%. The results for the residual activity in [13] and in experiment [14] were 31% and 35%, respectively.
Consider `Nc1ncnc2c1cnn2-c1ccccc1`, for which the residual activity in experiment [1] is 91%; in experiment [2], 99% (inactive); in experiment [3], 92%; in experiment [5], 92%; in [17], 98%; in experiment [18], 92%. Moreover, the residual activity in experiment [13] was 79%; in experiment [14] it was 98%; in [16], 83%.
In the case of `Nc1nc(Nc2ccc(S(N)(=O)=O)cc2)nn1C(=O)c1c(F)cccc1F`, the residual activity was 82% in experiment [1]; 100% (inactive) in experiment [2]; 80% in [3]; 50% in experiment [4]; 4% in experiment [5]; 79% in experiment [9]. Also, the residual activity in experiment [10] was 26%; in [11] it was 100%; in experiment [12] it was 63%; in [7], 115%.
